aSyn yeast inh – rescues yeast growth from alpha-synuclein toxicity | Yeast expressing alpha-synuclein, growth rescue, BacTiter-Glo, 24 h | Potency, µM (titrated, usually from 46.1 µM), inactives show top-dose growth rescue (activation), most hits filed as activators | 0.14% of 370,000 active | AID 652106; further: potency means the concentration at half of the fitted maximal effect; % of control where 0% means no effect; nearly all actives have a fitted effect of over 65% in size
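Galactose-induced alpha-syn yeast (OD600=0.02, raffinose-pregrown) + pinned cpd, 24 hr, 30 deg C; growth by BacTiter-Glo luminescence. Growth restoration scores as activation.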
Mito fusion act – blocks mitochondrial division or promotes mitochondrial fusion; Potency, µM (highest dose often 46.1 µM), without a hit: at the top dose growth rescue (activation), usual class: activators; 0.23% of 320,000 active; S. cerevisiae fusion-defective mutant growth rescue, CellTiterGlo 48 h; AID 485298; further: potency means the concentration at half of the fitted maximal effect; % of control where 0% means no effect; nearly all actives have a fitted effect of over 45% in size
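S. cerevisiae fusion-defective temperature-sensitive mutants (e.g. fzo1-1, mgm1-5) grown 48 h at 37C in YPEG (ethanol/glycerol non-fermentable) medium with 23 nl compound per well; growth rescue read as CellTiterGlo luminescence.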
Apoferritin bind – candidate novel general anesthetic via apoferritin binding; AID 485281; apoferritin/1-aminoanthracene competitive binding, fluorescence; P02791; 0.074% of 350,000 active; Potency, µM (series often up to 77.5 µM), inactives show top-dose activity change, negative = displacement, most hits filed as inhibitors; further: potency means the concentration at half of the fitted maximal effect; on the % scale 0 is the no-effect control and ±100 the full control effect; nearly all actives have a fitted effect of over 20% in size
Target sequence (P02791 2-175 limits assumed): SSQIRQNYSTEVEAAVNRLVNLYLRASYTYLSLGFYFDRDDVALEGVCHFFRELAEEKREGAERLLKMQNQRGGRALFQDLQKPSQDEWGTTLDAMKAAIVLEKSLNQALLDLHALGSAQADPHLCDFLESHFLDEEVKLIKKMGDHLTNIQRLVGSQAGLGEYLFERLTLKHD
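10 uM apoferritin + 50% sat. 1-AMA, PBS; cpd 10 min RT; Ex380/Em535 endpoint; normalized to free probe vs complex; 4-param Hill fit; propofol titration as pos. ctrl.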
pAkt inh – blocks phosphorylation of Akt. Neuro2A IGF-stimulated pAkt S473 HTRF, 20 min; active compounds read low. activity change, % for hits at 50 µM. 0.32% of 360,000 active; in the data active means activity change below about -80%; inconclusive means mostly about -51% to -80%; further: on the % scale 0 is the no-effect control and ±100 the full control effect
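Neuro2A cells in DMEM with 0.5% FBS, overnight at 37 deg C, given compound at single 50 µM final, then IGF (6 nM final) for 20 min at 37 deg C. Lysed; phospho-Akt Ser473 by HTRF after 24 h, 665/615 ratio.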
TDP43 rescue – TDP-43 toxicity inhibition in yeast. TDP-43 expressing yeast growth rescue, BacTiter-Glo, 24 h. Potency, µM (top dose mostly 46.1 µM), without a hit: top-dose growth rescue (activation), hits mostly activators. 1.8% of 410,000 active. AID 652104; further: potency means the concentration at half of the fitted maximal effect; % of control where 0% means no effect; nearly all actives have a fitted effect of over 50% in size
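Yeast expressing TDP-43 (pregrown in raffinose, seeded at OD600=0.02 in galactose medium) exposed to compounds 24 hr at 30 deg C. Growth read by BacTiter-Glo luminescence; rescue of toxicity appears as increased signal.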
CCT modulator – changes cytosolic chaperonin activity; purified chaperonin ATPase assay, HTRF ADP detection, 30 min; activity change, % (test concentration not listed), hits read low; 0.3% of 360,000 active; in the data active means activity change below about -30%; further: on the % scale 0 is the no-effect control and ±100 the full control effect
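TRiC (40 or 20 nM final, by batch activity) in 30 mM Tris pH 7.4, 100 mM KCl, 5 mM MgCl2, 1 mM DTT was treated with compound at 76 uM single dose, then 10 uM ATP, 30 min at 37 °C. ADP was read by HTRF Transcreener.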
Active calls of the source: *; i = inactive; ? = inconclusive; / = not tested or not shown; [ ] = another dose, or the depositor's remark. Most compounds without a hit are left out; they make up all but 2.5% or so of the library. Unless noted, the call rests on the fitted dose curve; in most records, active means well fitted curve in the direction sought with a large enough effect; inconclusive means small, poorly fitted or top-dose-only effect, or another doubt; inactive means no such curve, though single readings can be large; an effect the other way counts as inactive or inconclusive.

SMILES | aSyn yeast inh | Mito fusion act | Apoferritin bind | pAkt inh | TDP43 rescue | CCT modulator
CCCCSc1nc(NCc2ccco2)c2c3c(sc2n1)COC(C)(C)C3 | 0.2% | -9.4% | ? | i | ? | -0.7
Cc1ccc(-c2nnc(C3CCN(S(=O)(=O)c4ccc(C)c(C)c4)CC3)o2)cc1 | / | / | 0.8% | / | ? | /
CCS(=O)(=O)CCSc1nc2ccccc2s1 | 7.0% | 7.6% | -20.1% | i | -9.4% | -1.9
COc1ccc(Cl)cc1NC(=O)COC(=O)c1c(-c2ccccc2)noc1C | 17.6% | -5.5% | / | i | 12.6µM* | -2.3
COc1ccc(-n2nnnc2C2CCN(S(=O)(=O)c3ccc(C)cc3)CC2)cc1 | / | / | 152.1% | / | -9.4% | /
Cc1ccccc1NC(=O)c1cccc(S(=O)(=O)Nc2cccc(C(=O)O)c2)c1 | -0.8% | 2.6% | 5.2% | i | -8.6% | -0.5
CCNc1nc(N)nc(-c2cc(Cl)ccc2O)n1 | 1.6% | -26.6% | 6.5% | i | 3.16µM* | -0.7
COc1ccccc1OCC(=O)/C=C1/N(C)c2ccccc2C1(C)C | 0.7% | 2.7% | -13.3% | i | 14.1µM* | 1.8
Nc1cc(=O)[nH]c2c1CCC2 | 1.1% | / | / | / | / | /
Cc1ccc(S(=O)(=O)N[C@@H](Cc2ccccc2)C(=O)CCl)cc1 | -39.1% | -37.0% | -14.6% | i | 3.16µM* | -0.7
OCCNc1nc(SCc2ccccc2)nc2sc3c(c12)CCC3 | -10.5% | 4.6% | -8.0% | i | 10µM* | -0.1
COc1ccccc1N1CCN(S(=O)(=O)c2ccc(-c3ccno3)cc2OC)CC1 | / | / | -2.4% | / | 12.6µM* | /
Cc1cc(C)cc(NCc2cc3c(cc2[N+](=O)[O-])OCO3)c1 | 1.0% | 0.4% | 15.8µM* | i | ? | -2.4
COC(=O)C1CCN(c2ccc([N+](=O)[O-])cc2)CC1 | 5.6% | -1.9% | -8.2% | i | 0.0% | -65.8*
COc1cc2nc(N3CCOCC3)nc(NC3CCN(Cc4ccccc4)CC3)c2cc1OC | 8.9% | / | / | / | / | /
CCC[n+]1c(/C=C/c2c(OC)cc(OC)cc2OC)ccc2ccccc21 | -24.0% | / | / | / | / | /
CC(C)CCNC(=S)Nc1ccc(Br)cc1 | -33.1% | -11.2% | -10.2% | i | ? | -2.1
CC(=O)Nc1ccc(S(=O)(=O)N2CCN(S(=O)(=O)c3ccccc3)CC2)cc1 | 1.4% | 1.5% | -8.3% | i | 5.9% | -0.5
Cc1cc(Cl)c2oc(C(=O)N3CCN(C(=O)c4ccco4)CC3)c(C)c2c1 | 6.7% | ? | -5.5% | i | 22.4µM* | -0.4
CC1CN(C(=O)CCN2C(=O)c3ccccc3C2=O)CC(C)O1 (stereo not drawn) | 3.2% | 0.0% | 23.4% | -116.7%* | 17.1% | -1.8
CC(=O)Nc1ccc(S(=O)(=O)N2CCN(CC3CC4C=CC3C4)CC2)cc1 (stereo not drawn) | -1.9% | -0.3% | -17.8% | i | -3.7% | -42.7*
CC(=O)Oc1ccc(Cn2c(C)c(C(=O)N(C)Cc3ccc(F)cc3)sc2=O)cc1 | 7.1% | / | / | i | 0.0% | -0.4
O=c1[nH]cc(CCCc2ccccc2)c(=O)[nH]1 | 0.2% | / | / | i | 2.0% | -48.9*
COc1ccc(CCNC(=O)c2cc3c(=O)n(C)c4cc(Cl)ccc4c3s2)cc1OC | -7.9% | / | -8.2% | / | -6.4% | /
O=C(CN1CCCc2ccccc21)NCc1ccc2c(c1)OCO2 | 14.7% | 2.6% | -16.9% | i | 11.2µM* | 1.1
SMILES | aSyn yeast inh | Mito fusion act | Apoferritin bind | pAkt inh | TDP43 rescue | CCT modulator
C[C@@H](c1ccccc1)N1C(=O)[C@H]2[C@H]3[C@H](O)[C@H](O)C/C(=N/NC(=O)OCc4ccccc4)[C@H]3CC[C@@H]2C1=O | / | / | -2.4%[15.3 µM] | / | / | /
O=C(O)c1ccc(-c2ccc(O)c(F)c2)cc1 | 11.8% | -4.1% | 1.9% | i | 15.8µM* | -1.6
CCC[C@@H]1CC(C(=O)NC(C2O[C@H](SC)C(OP(=O)(O)O)[C@H](O)[C@H]2O)[C@H](C)Cl)N(C)C1 (stereo partly drawn) | / | / | -5.0% | / | / | /
O=C1CC(N2CCN(c3ccccc3Cl)CC2)C(=O)N1c1cccc(F)c1 (stereo not drawn) | 0.5% | -0.7% | -6.9% | i | 12.6µM* | -1.1
Cc1cc(C)c(C#N)c(SCc2ccccc2C)n1 | 14.2% | 7.08µM* | -9.4% | i | -8.3% | 0.0
CCc1cccc(NC(=O)CN2C(=O)COc3ccc(S(=O)(=O)Nc4ccccc4)cc32)c1 | / | / | -10.5% | / | 7.3% | /
CN1CCN(CCNC(=O)c2cnn(-c3ccc(Cl)cc3)c2C2CCN(C(=O)OC(C)(C)C)CC2)CC1 | / | / | -3.3% | / | ? | /
COc1ccc(-c2nc3cccc(C)n3c2Nc2ccc(C)cc2)cc1 | -15.9% | / | / | / | / | /
CC(=O)OC[C@@H]1O[C@@H](O/N=C2/C[C@@H](O)[C@@H](O)[C@@H]3[C@@H]4C(=O)N(c5cccc(Oc6ccccc6)c5)C(=O)[C@H]4CC[C@@H]23)[C@H](OC(C)=O)[C@H](OC(C)=O)[C@@H]1OC(C)=O | / | / | 6.4%[15.3 µM] | / | / | /
COc1cc2c(NC3CCN(C)CC3)nc(N3CCCN(C)CC3)nc2cc1OCc1ccccc1 | -10.8% | / | / | / | / | /
CCOC(=O)c1cc(S(=O)(=O)N2CCN(c3ccccc3F)CC2)[nH]n1 | / | / | -18.7% | / | ? | /
Cc1ccc(-c2nc3cnccn3c2Nc2ccc(C(C)C)cc2)o1 | 2.9% | / | / | / | / | /
CCn1nc(C)c2c(-c3ccccc3)cc(=O)n(C(C)C(=O)NCc3ccccc3OC)c21 (stereo not drawn) | / | / | -6.8% | / | 10µM* | /
Cc1ccc(C(O)CN2C3=NCCCN3c3ccccc32)cc1 (stereo not drawn) | -0.8% | -0.1% | -2.5% | i | 0.1% | -0.6
COc1ccccc1NC(=O)Cn1c(=O)c(CNc2ccccc2)cc2cc(OC)c(OC)cc21 | / | / | 40.8% | / | 15.6% | /
Cc1ccc(CNC(=O)C2CCN(S(=O)(=O)c3cc(-c4noc(C)n4)ccc3C)CC2)cc1 | / | / | -21.8% | / | -17.0% | /
COc1cccc(Oc2nc(-c3ccncc3)nc3ccccc23)c1 | 29.6% | 15.1% | -1.1% | i | 12.6µM* | -0.8
CC(C)(C)c1ccc(OCCC(=O)OCC(=O)NC2CCCCC2)cc1 | 7.3% | -1.7% | / | i | 35.5µM* | 1.1
COc1ccc(-c2nc3ccc(Cl)cn3c2Cc2cccc(Cl)c2)cc1OC | 3.2% | / | / | i | 35.5µM* | 1.1
CCOC(=O)/C(=N/Nc1ccccc1)N1CCCc2ccccc21 | 0.4% | 2.0% | -9.8% | i | -2.3% | -1.3

Screening data from PubChem.
